Reference: PubChem BioAssay (NCI)
This is part of a sample that, as a whole, favours compounds with a hit. Of some 83,000 tested, about 20% had one in any assay.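 The test compound was applied at a single concentration to cells in 96-well plates for 48 hours, and percent growth was recorded.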 Calls of active or inactive are those of the source.

The compounds below were run on HOP-92 NSCLC (assay: NCI-60 one-dose screen, 48 h (100 = growth as untreated, 0 = no growth, -100 = all killed)). Conditions: 10 µM unless noted.
Experimental: Growth inhibition of the HOP-92 human Non-Small Cell Lung tumor cell line is measured as a screen for anti-cancer activity. Cells are grown in 96 well plates and exposed to the test compound for 48 hours. Compounds are tested at a single concentration, which is 10^-5 M for most compounds. The reported endpoint is percent growth (GI% or GIPRCNT), where numbers from 0 - 100% represent growth inhibition, and numbers from -100% - 0 represent cell death. For example, a value of 40 represents 60% growth inhibition. A value of 0 means no net growth occurred over the course of the experiment. A value of -40 indicates 40% of cells at the beginning of the experiment died by the end of the experiment. A value of -100 means all cells are dead at the end of the experiment.
NCI-60 Human Tumor Cell Lines Screen was performed using the standard one-dose NCI protocol, which is described in more detail at https://dtp.cancer.gov/discovery_development/nci-60/default.htm.
Compounds with GIPRCNT values below 10 were considered active. Activity score was based on GIPRCNT using the following formula: […]
Score is 0 for GIPRCNT values of 100 or above, 50 for GIPRCNT values of 0, and 100 for GIPRCNT values of -100.

SMILES | growth
C1=C2CNCC3=Cc4ccc5ccccc5c4OC23Oc2c1ccc1ccccc21 | 37.2% (inactive)
CC(=O)OCCCCCNc1ccccc1 | 109% (inactive)
Nc1nc(SN=Nc2ccc(S(N)(=O)=O)cc2)c2[nH]cnc2n1 | -6.95% (active)
CCSc1ccc2c(c1)N(CCCN1CCN(C)CC1)c1ccccc1S2 | 20.3% (inactive)
COc1cc(NCCCN(CC(C)C)CC(C)C)c2ncccc2c1 | 84.2% (inactive)
CN(C)C(=O)c1cc2cnc(Nc3ccc(-c4csc5c(=O)cc(N6CCOCC6)oc45)cc3)nc2n1C1CCCC1 | -3.68% (active)
CC(C)(C)OC(=O)N1CCN(c2ccc(N)cc2)C(=O)C1 | 127% (inactive)
O=C(N/N=C/c1cccc(O)c1)c1ccccc1Nc1cccc(C(F)(F)F)c1 | 63% (inactive)
Fc1ccc(-n2cc(COc3ncnc4sc5c(c34)CCCC5)nn2)cc1Cl | 109% (inactive)
COc1cc(C(=O)c2cnc(-c3ccc4cc[nH]c4c3)[nH]2)cc(OC)c1OC | -2.58% (active)
O=S(=O)(NCCCNc1nccc(-c2c(-c3cccc(O)c3)nc3occn23)n1)c1ccc(F)cc1 | 116% (inactive)
CC(=O)N1c2ccccc2NC2=C(C(=O)N(C)C2(C)C)C1C (stereo not given) | 37.5% (inactive)
O=C(Nc1nc(-c2ccccc2Cl)cs1)c1cc(-c2ccccc2)nc2ccc(Cl)cc12 | 42.8% (inactive)
O=C(Nc1ccc(Nc2ncccn2)cc1)NC1C=c2ccccc2=CC1 (stereo not given) | 110% (inactive)
CS(=O)(=O)c1ccc(-c2cc(-c3nnc(SCC(=O)Nc4ccc(C(=O)/C=C/c5ccc(Cl)cc5)cc4)n3-c3ccccc3)c3ccccc3n2)cc1 | 110% (inactive)
Clc1cc(Cl)cc(N2N=C(c3cccc(Nc4ccncc4)c3)CC2c2ccccc2)c1 (stereo not given) | 55.7% (inactive)
Cc1cc(C)n(Nc2nc3ccccc3[nH]c2=O)c(=O)c1C#N | 76.2% (inactive)
CN1CCN(c2cc(F)c(NC3=C(Cl)C(=O)c4ncccc4C3=O)c(F)c2)CC1 | -79.9% (active)
O=C1c2ccccc2-c2c1c1c(NCCCO)nc3ccccc3c1n2Cc1ccccc1 | -33.4% (active)
COC(=O)C1NC(=S)N(c2ccc(Cl)cc2)C1/C=C/c1ccccc1 (stereo not given) | 78.6% (inactive)

SMILES | growth
NC(=O)c1cccc(-c2cc(C(N)=O)ccc2Cl)c1 | 52% (inactive)
N/C(=N\N=C\c1cc2ccccc2s1)N/N=C/c1cc2ccccc2s1 | 97% (inactive)
O=C(N/N=C/c1ccc(F)cc1)c1ccccc1Nc1cccc(C(F)(F)F)c1 | 76.4% (inactive)
c1ccc(-c2nnc(Nc3ccc4c(c3)OCCO4)o2)c(NCc2ccncc2)c1 | 77.7% (inactive)
O=S(=O)(c1ccccc1)N1CCCc2ccccc21 | 88.5% (inactive)
C(=N\Nc1ncc(-c2cc3cc4c(cc3o2)OCO4)s1)/c1c[nH]c2ccccc12 | -0.218% (active)
CCN1C(=O)N(CC)C2C1NN=c1s/c(=C3\C(=O)Nc4ccccc43)c(=O)n12 (stereo not given) | -4.18% (active)
COc1ccc(-c2nn(Cc3ccccc3)c3c2-c2oncc2CC3)cc1OC | 49.4% (inactive)
CC(=O)c1c[nH]c2ccc(-c3ccnc(Nc4ccc(NC(=O)C5CCCC5)c(CN5CCOCC5)c4)n3)cc12 | -5.65% (active)
COc1ccc(C(O)c2cc3c(N)c(C(=O)Nc4ccc(Cl)cc4)sc3nc2C)cc1 (stereo not given) | 49.3% (inactive)
FCc1nc2nc(Cl)c(Cl)nc2[nH]1 | 81.2% (inactive)
CC1=CC[C@@H]2CC[C@]3(C)[C@H](CC[C@@H]4[C@@]5(C)CCCNC(C)(C)[C@@H]5CC[C@]43C)[C@H]2[C@@H]1C | 23.8% (inactive)
O=[N+]([O-])c1cccc(-c2nc(-c3ccc(Cl)cc3Cl)cn2-c2ccccc2)c1 | 12.6% (inactive)
CCCCCCCCOc1ccc(/C=N/Nc2cc(C)nc3ccc(Cl)cc23)cc1 | 67.3% (inactive)
CC1=NNC(=O)C1CCC(=O)N/N=C(\C)c1ccc2ccccc2c1 (stereo not given) | 94.4% (inactive)
O=C(Nc1ccc2ncnc(Nc3ccc(Oc4cccc(F)c4)c(Cl)c3)c2c1)c1ccc(CN2CCOCC2)cc1 | 53.9% (inactive)
COc1cc2oc(-c3cccc(C(=O)Nc4ccc(Cl)cc4)c3)cc(=O)c2c(OC)c1OC | -2.18% (active)
O=C1CCCN1c1cccc2cccnc12 | 103% (inactive)
Nc1nnc(C(=O)c2cnc3n(c2=O)CCCCC3)s1 | 98.4% (inactive)
c1ccc(CCSc2ncnc3nc[nH]c23)cc1 | 110% (inactive)
